Reference: PubChem BioAssay (Tox21)
Records with an inconclusive call do not appear. The source made the active and inactive calls. Unless noted, calls follow the shape of the dose curve; as a rule, active = well fitted curve in the direction sought with a large enough effect in the repeat runs; inconclusive = weak or mixed curves; inactive = no such curve, though single readings can be large; an effect the other way counts as inactive or inconclusive.

Tests used:
[1] = qHTS assay to identify small molecule agonists of the vitamin D receptor (VDR) signaling pathway - cell viability counter screen (AID 743224); also: nearly all actives have a fitted effect of over 50% in size; also: potency is read from the fitted curve at half-maximal effect
In short: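 Viability is measured in the same wells as the VDR-bla reporter assay: after 16 h compound treatment and 2 h substrate loading, CellTiter-Glo is added and luminescence read 30 min later.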

[2] = qHTS assay to identify small molecule agonists of the NFkB signaling pathway (AID 1159509; active = well fitted curve in the direction sought with a large enough effect in the signal ratio in the repeat runs, not every such curve was filed as active; the % refers to the signal ratio; also: series mostly up to about 61 µM; % is scaled to controls: 0 for no effect and ±100 for the full control effect)
In short: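 After overnight attachment, reporter cells received test compounds, DMSO or positive controls and were incubated 5 hr at 37 C. FRET substrate was then added for 1.5 hr at room temperature before dual-emission fluorescence reading.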

[3] = qHTS assay to identify small molecule agonists of the NFkB signaling pathway - cell viability counter screen (AID 1159515; calls by dose curve; also: series mostly up to about 61 µM; % is scaled to controls: 0 for no effect and ±100 for the full control effect; nearly all actives have a fitted effect of over 55% in size)
In short: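 Multiplexed viability readout: after the 5 hr compound exposure and 1.5 hr FRET substrate step, CellTiter-Glo reagent went into the same NFkB-bla ME-180 wells; ATP luminescence was measured after 30 min at room temperature.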

[4] = qHTS assay to identify small molecule agonists of the endoplasmic reticulum stress response signaling pathway (AID 1159516; active = well fitted activation curve with a large enough effect in the signal ratio in the repeat runs, not every such curve was filed as active; the % refers to the signal ratio; also: % is scaled to controls: 0 for no effect and ±100 for the full control effect)
In short: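 Tox21 10K library screened in quantitative HTS format on ESRE-bla HeLa cells, a beta-lactamase reporter under ER stress response element control; 5 hr treatment, FRET read.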

[5] = qHTS assay to identify small molecule agonists of the endoplasmic reticulum stress response signaling pathway - cell viability counter screen (AID 1159517; calls by dose curve; also: series mostly up to about 61 µM; % is scaled to controls: 0 for no effect and ±100 for the full control effect; nearly all actives have a fitted effect of over 50% in size)
In short: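 Luminescence readout: CellTiter-Glo, 30 min RT, same wells as the ESRE-bla reporter read. HeLa ESRE-bla, 1,500 cells/well, o/n 37 C; cpd 5 hr 37 C/5% CO2.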

[6] = qHTS assay to identify small molecule antagonists of the retinoid-related orphan receptor gamma (ROR-gamma) signaling pathway - cell viability counter screen (AID 1159520); also: nearly all actives have a fitted effect of over 50% in size; also: potency is read from the fitted curve at half-maximal effect
In short: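 Tet-on ROR gamma CHO cells (1,000/well) were plated 4 hr, given compounds in DMSO for 2 hr at 37 C, then induced with 1 uM final doxycycline for 16 hr. Viability was read as ATP by CellTiter-Glo luminescence after 30 min.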

[7] = biological target: Nuclear receptor ROR-gamma (Homo sapiens) (UniProt P51449); test: qHTS assay to identify small molecule antagonists of the retinoid-related orphan receptor gamma (ROR-gamma) signaling pathway (AID 1159521; also: nearly all actives have a fitted effect of over 50% in size; also: potency is read from the fitted curve at half-maximal effect)
In short: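 CHO Tet-on RORγ, RORE-luc reporter. Cpd 2 h pre-incubation, then dox hyclate 1 uM final, 16 h, 37 C/5% CO2. ONE-Glo luminescence; decrease = antagonist.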

[8] = qHTS assay to identify small molecule agonists of the AP-1 signaling pathway - cell viability counter screen (AID 1159525; calls by dose curve; also: nearly all actives have a fitted effect of over 55% in size)
In short: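 ME-180 AP-1-bla, 2500 cells/well, Opti-MEM + 0.5% dialyzed FBS; overnight 37 °C; cpd 15-pt titration, 5 h 37 °C; CellTiter-Glo 30 min RT; luminescence read; normalised to TOAB and DMSO controls.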

[9] = qHTS assay to identify small molecule agonists of the AP-1 signaling pathway (AID 1159526; calls by dose curve; also: % is scaled to controls: 0 for no effect and ±100 for the full control effect)
[10] = qHTS assay to identify small molecule antagonists of the retinoid acid receptor (RAR) signaling pathway - cell viability counter screen (AID 1159551); also: % is scaled to controls: 0 for no effect and ±100 for the full control effect; nearly all actives have a fitted effect of over 35% in size
In short: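 Cytotoxicity counter screen in C3RL4 cells: 6 h compound exposure with 1 uM retinol (final), viability from cellular ATP by luminescence.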

[11] = qHTS assay to identify small molecule antagonists of the retinoic acid receptor (RAR) signaling pathway (AID 1159552)
In short: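 Cells of the C3RL4 line were seeded, incubated overnight, then dosed with compounds in DMSO followed immediately by retinol (1 uM final). Six hours later luciferase detection reagent went in; signal was measured after 30 min at RT.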

[12] = qHTS assay to identify small molecule agonists of the retinoic acid receptor (RAR) signaling pathway (AID 1159553); also: potency is read from the fitted curve at half-maximal effect
In short: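 Agonist activity was scored in C3RL4 cells bearing a retinoic acid response element luciferase construct. Cells were treated with compounds for 6 hr at 37 C, and luciferase signal was measured as luminescence.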

[13] = qHTS assay to identify small molecule agonists of the RXR signaling pathway - cell viability counter screen (AID 1159529); also: nearly all actives have a fitted effect of over 50% in size; also: potency is read from the fitted curve at half-maximal effect
In short: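 HEK 293T RXRa-bla cells, 2% CS-FBS; 5 h settle; cpd 16 h 37 C, 5% CO2; CellTiter-Glo 30 min RT, luminescence. Tetraoctyl ammonium bromide as positive control.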

[14] = qHTS assay to identify small molecule antagonists of the vitamin D receptor (VDR) signaling pathway - cell viability counter screen (AID 743225)
In short: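 Read-out: CellTiter-Glo luminescence measured 30 min after reagent addition at room temperature. Cells were VDR-bla HEK 293T exposed 16 h at 37C, 5% CO2, to compound with 3 nM final calcitriol agonist.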

[15] = biological target: Retinoic acid receptor RXR-alpha (Homo sapiens) (UniProt P19793); test: qHTS assay to identify small molecule agonists of the RXR signaling pathway (AID 1159527; calls by dose curve; also: % is scaled to controls: 0 for no effect and ±100 for the full control effect; nearly all actives have a fitted effect of over 35% in size)
In short: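 Read-out: beta-lactamase FRET ratio (405 nm excitation, 460 and 530 nm emission) after 2 hr substrate loading at room temperature. Cells were RXR-alpha-UAS-bla HEK 293T treated with compounds for 16 hr in 2% charcoal-stripped FBS medium.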

[16] = qHTS assay to identify small molecule antagonists of the estrogen related receptor (ERR) signaling pathway - cell viability counter screen (AID 1224818);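 also: series mostly up to about 46 µM; viability measured after 17.5 h of compound exposure; % is scaled to controls: 0 for no effect and ±100 for the full control effect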
In short: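 Cells carrying the ERR pathway reporter were seeded and incubated for 6 hours before compound addition. After a 17.5-hour exposure at 37 C, live-cell protease activity was measured by CellTiter-Fluor fluorescence following 30 minutes of incubation.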

[17] = qHTS assay to identify small molecule antagonists of the estrogen related receptor signaling pathway with the pleiotropic PPARgamma coactivator (PGC) cell viability counter screen (AID 1224822)
In short: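 Seed PGC/ERR cells (2,000/well); incubate 6 h at 37 C/5% CO2; pin-transfer compounds in DMSO; incubate 17.5 h at 37 C; add CellTiter-Fluor; after 30 min read fluorescence.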

Chain of Retinoic acid receptor RXR-alpha (Homo sapiens) (P19793 whole entry, looked up): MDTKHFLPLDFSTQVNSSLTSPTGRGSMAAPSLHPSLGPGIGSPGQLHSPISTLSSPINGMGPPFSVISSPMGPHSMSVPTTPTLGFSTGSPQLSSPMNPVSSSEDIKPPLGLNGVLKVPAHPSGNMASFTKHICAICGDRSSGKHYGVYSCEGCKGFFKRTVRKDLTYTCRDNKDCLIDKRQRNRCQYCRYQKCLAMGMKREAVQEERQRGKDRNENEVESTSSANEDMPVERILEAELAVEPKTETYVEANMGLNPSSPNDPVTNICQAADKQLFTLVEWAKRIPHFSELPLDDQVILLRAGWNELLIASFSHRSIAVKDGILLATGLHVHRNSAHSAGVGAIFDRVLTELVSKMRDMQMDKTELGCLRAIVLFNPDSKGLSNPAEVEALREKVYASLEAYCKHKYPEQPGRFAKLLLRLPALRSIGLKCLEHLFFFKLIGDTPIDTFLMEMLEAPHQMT

CNC(=O)N(C)c1nc2ccccc2s1
active: Potency [12] 2.43 µM
inactive: Potency [1] | outcome [2] | outcome [3] | outcome [4] | Potency [5] | Potency [6] | Potency [7] | Potency [8] | outcome [9] | Potency [10] | Potency [11]

CCCCOP(=O)(O)OCCCC
inactive: Potency [1] | outcome [2] | outcome [3] | outcome [4] | Potency [5] | Potency [6] | Potency [7] | Potency [8] | outcome [9] | Potency [13] | Potency [10]

CC1(C)C(=O)NC(=O)NC1=O
inactive: Potency [1] | outcome [14] | outcome [2] | outcome [3] | outcome [4] | Potency [5] | Potency [6] | Potency [7] | Potency [8] | outcome [9] | Potency [13]

N#CC(O)c1ccccc1 (stereo not given)
inactive: Potency [1] | outcome [14] | outcome [2] | outcome [3] | outcome [4] | Potency [5] | Potency [6] | Potency [7] | Potency [8] | outcome [9] | Potency [10]

O=c1oc2ccccc2c(O)c1C1CCCc2ccccc21 (stereo not given)
inactive: Potency [1] | outcome [14] | outcome [2] | outcome [3] | outcome [4] | Potency [5] | Potency [6] | Potency [8] | outcome [9] | Potency [10] | Potency [11] | Potency [12]
active: Potency [7] 48.6 µM

CCOP(=S)(OCC)Oc1cc(-c2ccccc2)on1
inactive: Potency [1] | outcome [2] | outcome [3] | outcome [4] | Potency [5] | Potency [6] | Potency [7] | Potency [8] | outcome [9] | Potency [10] | Potency [11]

CCOC(=O)N(C)C(=O)CSP(=S)(OCC)OCC
inactive: Potency [1] | outcome [2] | outcome [3] | outcome [4] | Potency [5] | Potency [6] | Potency [7] | Potency [8] | outcome [9] | Potency [10]

CCC/C(=N\OCC)C1=C(O)CC(CC(C)SCC)CC1=O (stereo not given)
inactive: outcome [14] | outcome [2] | outcome [3] | outcome [4] | Potency [5] | Potency [6] | Potency [7] | Potency [8] | outcome [9] | Potency [13] | Potency [11]

CN1CCN(C(=O)O[C@H]2c3nccnc3C(=O)N2c2ccc(Cl)cn2)CC1
inactive: Potency [1] | outcome [14] | outcome [2] | outcome [3] | outcome [4] | Potency [5] | Potency [6] | Potency [7] | Potency [8] | outcome [9] | Potency [10] | Potency [12]

O=CNC(N1CCN(C(NC=O)C(Cl)(Cl)Cl)CC1)C(Cl)(Cl)Cl (stereo not given)
inactive: Potency [1] | outcome [14] | outcome [2] | outcome [3] | outcome [4] | Potency [5] | Potency [6] | Potency [7] | Potency [8] | outcome [9] | Potency [10]

ClCCCN1CCN(c2cccc(Cl)c2)CC1
inactive: Potency [1] | outcome [2] | outcome [3] | outcome [4] | Potency [5] | Potency [6] | Potency [7] | Potency [8] | Potency [15] | Potency [13] | Potency [10] | Potency [11] | Potency [12]

COc1cccc2c1cc([N+](=O)[O-])c1c(C(=O)O)cc3c(c12)OCO3
inactive: outcome [2] | outcome [3] | outcome [4] | Potency [5] | Potency [8]
active: Potency [1] 15.5 µM | Potency [6] 43.3 µM | Potency [7] 15.4 µM | Potency [13] 17.4 µM

NC1=NC(=O)C(c2ccccc2)O1 (stereo not given)
inactive: Potency [1] | outcome [14] | outcome [2] | outcome [3] | outcome [4] | Potency [5] | Potency [6] | Potency [7] | outcome [9] | Potency [15] | Potency [13] | Potency [10]

CC(CCc1ccccc1)NC(C)C(O)c1ccc(O)cc1 (stereo not given)
inactive: Potency [1] | outcome [2] | outcome [3] | outcome [4] | Potency [5] | Potency [6] | Potency [7] | Potency [8] | Potency [15] | Potency [13] | outcome [16] | outcome [17]

O=C1c2ccccc2C(=O)c2ccccc21
inactive: Potency [1] | outcome [14] | outcome [2] | outcome [3] | outcome [4] | Potency [5] | activity, negative = cytotoxicity [6] -0.509% [at 19 µM] | activity change, negative = inhibition [7] 99.4% [at 19 µM] | activation [9] 11.5% [at 15.8 µM] | activation [15] 2.89% [at 15.8 µM] | activity change, negative = cytotoxicity [13] 3.01% [at 15.8 µM] | activity change, negative = cytotoxicity [10] 3.84% [at 19 µM] | activity, negative = inhibition [11] 14.2% [at 19 µM]

CCC(=O)C(CCN(C)C)(c1ccccc1)c1ccccc1
inactive: Potency [1] | outcome [14] | outcome [2] | outcome [3] | outcome [4] | Potency [5] | Potency [6] | Potency [7] | Potency [8] | Potency [15] | Potency [10] | Potency [12]

CN1CCC(N(Cc2ccccc2)c2ccccc2)CC1
inactive: Potency [1] | outcome [14] | outcome [2] | outcome [3] | outcome [4] | Potency [5] | Potency [6] | Potency [7] | Potency [8] | Potency [15] | Potency [10]

CCCCOC(=O)[C@@H](C)Oc1ccc(Oc2ccc(C#N)cc2F)cc1
inactive: Potency [1] | outcome [2] | outcome [3] | outcome [4] | Potency [5] | Potency [6] | Potency [7] | Potency [8] | Potency [13] | Potency [10]
